The record followed here is PubChem BioAssay.

A short description of assay [1]: liver-stage malaria parasite growth inhibition, primary screen, cell-based, HepG2, luciferase luminescence, HepG2 viability (AID 624349; in the data active = parasite load remaining mostly below about 12%, no sharp cut-off; inactive = mostly above about 10%;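 also: 100% = mean of DMSO negative control wells on the same plate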). The note with it: P. berghei liver stage in HepG2, luciferase luminescence, concentration not given here; parasite load remaining: stronger effect = lower value; viability: measured here: HepG2 viability without parasites.
The subject of assay [2] is Hepatitis C virus NS3 helicase. Briefly: HCV NS3 helicase inhibitors, primary screen, biochemical, fluorescence polarization, LOPAC1280 library (AID 687035; in the data active = inhibition above about 37%). The note with it: Purified HCV NS3 helicase, Cy5-dT15 ssDNA binding fluorescence polarization; stronger effect = higher value; concentration not given here. (In fluorescence polarisation assays a small probe gives low polarisation when free and higher when bound to something large.)

Assay [3] in a line: Cy5 fluorescence quenching or enhancement artefacts, artefact control for HCV NS3 helicase inhibitor project, biochemical, LOPAC1280 (AID 687037). The note with it: Cy5-DNA-NS3h complex fluorescence interference counterscreen. A general note: Counterscreens check selectivity or assay interference.
Assay [4] can be described thus: Cy5 fluorescence interference with SSB-bound oligo, artefact control for HCV NS3 helicase inhibitor project, biochemical, NIH Clinical Collection, E. coli SSB (AID 743268).
The subject of assay [5] is Hepatitis C virus NS3 helicase. Briefly: HCV NS3 helicase inhibitors, primary screen, biochemical, fluorescence polarization, NIH Clinical Collection (AID 743270). The note with it: NS3 helicase binding to Cy5-dT15 DNA, stronger effect = higher value, concentration not given here.
Assay [6] concerns the target Single-stranded DNA-binding protein (Escherichia coli (strain K12)) (UniProt P0AGE0). Put plainly: E. coli SSB displacement from DNA, counter-screen for HCV NS3 helicase inhibitor project, biochemical, fluorescence polarization, NIH Clinical Collection (AID 743271; in the data active = inhibition above about 28%). The note with it: stronger effect = higher value, concentration not given here.
A short description of assay [7]: fluorescence interference in NS3h assay format, artefact control for HCV NS3 helicase inhibitor project, biochemical, NIH Clinical Collection (AID 743272).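 Also: HCV NS3 helicase with a Cy5 labelled single stranded DNA probe.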 The note with it: fluorescence interference counterscreen, stronger effect = lower value.
For assay [8], the system named is Neuropilin-2 / VEGF-C interaction (human). Briefly: inhibitors of NRP2–VEGF-C binding, biochemical, microplate binding format, z-score (AID 743281). The note with it: microplate NRP2/VEGF-C binding assay; stronger effect = lower value.
The nature of assay [9]: stimulators of nuclear beta-catenin in C2C12, primary screen, imaging, WNT3A-conditioned medium, mouse C2C12, NPC library (AID 1117326; in the data active = nuclear beta-catenin stimulation mostly above about 4.2%, no sharp cut-off; inactive = mostly below about 10%). The note with it: stronger effect = higher value.

“And” between values parts separate entries of the source, which are not always exact repeats. Identical values can stand only once. The source made the active and inactive calls. Unless noted, no rule for the calls is given here.

As to `COc1ccccc1N1CCN(CC(O)COc2cccc3ccccc23)CC1` (configuration not stated), the parasite load remaining in [1] is 54.9% (inactive) and 58.6% (inactive) and 42.9% (inactive). The viability in assay [1] was 66.8% and 61.4% and 114%. Further, the values for the inhibition in assay [2], in assay [5] and in [6] were -2% (inactive), 5.15% (inactive) and 5.29% (inactive), respectively. In assay [3], the fluorescence ratio (interference) was 1 (inactive). In addition, the fluorescence ratio is 0.97 (inactive) in [4] and 0.89 (inactive) in [7]. Also, the z-score in [8] was 1.13 (inactive). The nuclear beta-catenin stimulation was 1.5% (inactive) in [9] (at 10 µM) and 1.7% in assay [9] (stimulation, at 2 µM).

Take `Clc1ccc2nsnc2c1NC1=NCCN1`: the parasite load remaining in [1] is 61.3% (inactive) and 52.1% (inactive). Moreover, the viability in assay [1] is 95.4% and 240%. The inhibition in [2] is -3% (inactive); in assay [5], -5% (inactive); in [6] it was -2.76% (inactive). Further, the fluorescence ratio (interference) in assay [3] was 1 (inactive). The fluorescence ratio is 1.05 (inactive) in assay [4] and 0.99 (inactive) in assay [7]. Also, the nuclear beta-catenin stimulation was 0.6% (inactive) in [9] (at 10 µM) and -0.6% in assay [9] (stimulation, at 2 µM).

Consider `CN(C)CC[C@@H](c1ccc(Br)cc1)c1ccccn1`, for which the parasite load remaining in assay [1] was 84.6% (inactive). For the same molecule, the viability in [1] was 70.1%. Moreover, the figures for the inhibition in assay [2], in assay [5] and in assay [6] were 0% (inactive), -2.77% (inactive) and -3.18% (inactive), respectively. For the same molecule, the fluorescence ratio (interference) in assay [3] was 1 (inactive). Besides, the fluorescence ratio in assay [4] is 1.07 (inactive); in [7], 0.87 (inactive). In assay [8], the z-score was -0.605 (inactive). For the same molecule, the nuclear beta-catenin stimulation is 1.1% (inactive) in [9] (at 10 µM) and -0.3% in assay [9] (stimulation, at 2 µM).

As for `NC1CCN(c2cccc(Cl)n2)CC1`, in [1], the parasite load remaining is 103% (inactive). Moreover, the viability in assay [1] turned out to be 71.3%. The inhibition in assay [2] is -6% (inactive); in [5], -1.19% (inactive); in [6] it was 133% (active). The fluorescence ratio (interference) in assay [3] is 1 (inactive). For the same molecule, the values for the fluorescence ratio in assay [4] and in assay [7] were 2.95 (active) and 0.9 (inactive), respectively. Moreover, the z-score in [8] was -0.326 (inactive). In addition, the nuclear beta-catenin stimulation in assay [9] (at 10 µM) was -1.8% (inactive); in assay [9] (stimulation, at 2 µM), 1.1%.

With `C[C@H](NC(CCc1ccccc1)C(=O)O)C(=O)N1CCC[C@H]1C(=O)O` (some centres not stated), the parasite load remaining in assay [1] was 94.1% (inactive) and 49.6% (inactive). For the same molecule, the viability in assay [1] is 70.8% and 156%. Further, the values for the inhibition in assay [2], in assay [5] and in assay [6] were -5% (inactive), 1.19% (inactive) and 2.98% (inactive), respectively. In addition, the fluorescence ratio (interference) in assay [3] was 1 (inactive). The fluorescence ratio is 1.07 (inactive) in [4] and 1 (inactive) in assay [7]. Besides, in [8], the z-score is 0.126 (inactive). For the same molecule, the nuclear beta-catenin stimulation was -0.9% (inactive) in assay [9] (at 10 µM) and -2.8% in [9] (stimulation, at 2 µM).

For the molecule `CCOC(=O)O[C@]1(C(=O)OCCl)CC[C@H]2[C@@H]3CCC4=CC(=O)C=C[C@]4(C)[C@H]3[C@@H](O)C[C@@]21C`, the parasite load remaining in assay [1] was 196% (inactive). For the same molecule, in assay [1], the viability turned out to be 72.9%. Also, the figures for the fluorescence ratio in assay [4] and in [7] were 1.04 (inactive) and 1.05 (inactive), respectively. Further, the inhibition is -0.4% (inactive) in [5] and 4.52% (inactive) in assay [6]. In addition, the nuclear beta-catenin stimulation in assay [9] (at 10 µM) is -1.2% (inactive); in [9] (stimulation, at 2 µM) it was -0.3%.

Consider `CCOc1cc(N)c(Cl)cc1C(=O)NCC1CN(Cc2ccc(F)cc2)CCO1` (configuration not stated), for which the parasite load remaining in [1] was 29.6% (inactive). Also, the viability in assay [1] was found to be 70.5%. Further, the fluorescence ratio in assay [4] is 0.99 (inactive); in [7] it was 0.95 (inactive). The inhibition is 1.19% (inactive) in assay [5] and 4.52% (inactive) in [6]. Moreover, in [8], the z-score was 0.948 (inactive). The nuclear beta-catenin stimulation in assay [9] (at 10 µM) is 2.5% (inactive); in assay [9] (stimulation, at 2 µM) it was 1.9%.

Turning to `O=C1[C@H]2CCCC[C@H]2C(=O)N1CCCCN1CCN(c2nsc3ccccc23)CC1`, the parasite load remaining in assay [1] is 42.7% (inactive). Moreover, the viability in assay [1] came to 60.1%. Also, the fluorescence ratio in [4] is 1 (inactive); in assay [7] it was 0.96 (inactive). Moreover, the inhibition in [5] was 0.4% (inactive); in assay [6] it was -2.41% (inactive). For the same molecule, the z-score in assay [8] is -0.553 (inactive). In addition, the nuclear beta-catenin stimulation was 10.9% (inactive) in assay [9] (at 10 µM) and 1% in assay [9] (stimulation, at 2 µM).

As to `CC[N+](C)(CC)CCOC(=O)C(O)(c1ccccc1)C1CCCCC1` (configuration not stated), the parasite load remaining in assay [1] was 65.2% (inactive). Moreover, in assay [1], the viability was 67.2%. Besides, the fluorescence ratio is 0.93 (inactive) in [4] and 0.89 (inactive) in assay [7]. Moreover, the inhibition in [5] was -3.71% (inactive); in assay [6], -1.18% (inactive). In assay [8], the z-score is -0.249 (inactive). Besides, the nuclear beta-catenin stimulation in assay [9] (at 10 µM) is -1% (inactive); in [9] (stimulation, at 2 µM) it was 3.2%.

Take `CCN(CC)CC1CCCCN1CC(=O)N1c2ccccc2C(=O)Nc2cccnc21` (configuration not stated): in [1], the parasite load remaining is 84.2% (inactive). In [1], the viability amounted to 71.2%. In addition, the fluorescence ratio in [4] and in [7] was 1.04 (inactive) each time. Moreover, the inhibition is -2.77% (inactive) in assay [5] and -2.41% (inactive) in assay [6]. Besides, the z-score in assay [8] is -0.131 (inactive). Besides, the nuclear beta-catenin stimulation is 6.3% (inactive) in assay [9] (at 10 µM) and 1.6% in assay [9] (stimulation, at 2 µM).

`COC(=O)C1=C(C)NC(C)=C(C(=O)O[C@@H]2CCCN(Cc3ccccc3)C2)[C@@H]1c1cccc([N+](=O)[O-])c1`: in [1], the parasite load remaining was 10.8% (inactive). The viability in assay [1] stood at 55.9%. In addition, the results for the fluorescence ratio in [4] and in [7] were 0.96 (inactive) and 0.94 (inactive), respectively. Further, the inhibition in assay [5] is 3.56% (inactive); in assay [6], 5.29% (inactive). The z-score in assay [8] was 1.67 (inactive). The nuclear beta-catenin stimulation in [9] (at 10 µM) is 8.2% (inactive); in [9] (stimulation, at 2 µM), 5.8%.

In the case of `CCCOc1ccc(C(=O)OCCN(CC)CC)cc1N`, the parasite load remaining in [1] is 35.3% (inactive) and 89.5% (inactive) and 24.4% (inactive). For the same molecule, the viability in [1] is 102% and 98.4% and 98.5%. In addition, the fluorescence ratio was 0.101 (active) in assay [4] and 1.02 (inactive) in assay [7]. Besides, the inhibition in assay [5] was -4.09% (inactive); in [6], 0.29% (inactive). Besides, the nuclear beta-catenin stimulation in assay [9] (at 10 µM) is 1.3% (inactive); in [9] (stimulation, at 2 µM), 5.7%.

Turning to `CCN1CCN(c2cc3c(cc2F)c(=O)c(C(=O)O)cn3C2CC2)CC1`, the parasite load remaining in assay [1] was 29.1% (inactive) and 34.1% (inactive) and 1.73% (inactive). The viability in assay [1] is 97.4% and 66.5% and 68.5%. In addition, the fluorescence ratio in assay [4] was 1 (inactive); in assay [7], 0.97 (inactive). Further, the inhibition in [5] is 0.66% (inactive); in assay [6], 0.39% (inactive). Besides, in [8], the z-score was -0.441 (inactive). In addition, the nuclear beta-catenin stimulation was 0.9% (inactive) in [9] (at 10 µM) and 0.3% in assay [9] (stimulation, at 2 µM).

As for `C#C[C@]1(O)CC[C@H]2[C@@H]3CCc4cc(OC)ccc4[C@H]3CC[C@@]21C`, in assay [1], the parasite load remaining was 48% (inactive) and 32.2% (inactive). Also, the viability in assay [1] was 96.9% and 76.9%. Further, the fluorescence ratio in [4] and in assay [7] was 1 (inactive) in each case. The inhibition is 3.56% (inactive) in assay [5] and 1.44% (inactive) in assay [6]. Moreover, the nuclear beta-catenin stimulation in assay [9] (at 10 µM) is 3.3% (inactive); in [9] (stimulation, at 2 µM), 0.6%.

As a reminder, the viability is a read-out of living cells in per cent, often relative to untreated cells. As a reminder, the inhibition is the drop in the measured response relative to a control, in per cent.
